Screening results deposited in PubChem by several laboratories.
PfG6PD inh: PfG6PD (Plasmodium falciparum) enzyme inhibition; inhibition, % at 20 µM; hit rate 0.78% among 350,000; PfGluPho enzyme, NADPH resazurin-diaphorase fluorescence;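 active = inhibition reaching at least a set limit at 20 µM in the primary screen, cut at about 59% in these data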
Neddyl block: inhibitors of human cullin neddylation; P61081+Q13564; TR-FRET cullin neddylation, biochemical; calls only at 25 µM; hit rate 0.58% among 360,000; AID 651699; in the data active = inhibition above about 36%
FAS TE block: blocks the thioesterase domain of human fatty acid synthase | recombinant FAS-TE, OMFH fluorogenic substrate, fluorescence endpoint | inhibition, % at 15 µM | hit rate 0.67% among 360,000 | AID 602261;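 active = compounds whose normalised, plate-corrected inhibition of enzyme fluorescence in the single-dose primary screen is 50% or more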
proKLK7 act: proKLK7 (human) activation, primary screen; activation, % at 7 µM; hit rate 0.9% among 370,000; purified proKLK7, EDANS-DABCYL substrate fluorescence; 100% is mature enzyme control, 0% vehicle;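 active = activation above the mean of all tested compounds plus 3 SD, computed per campaign excluding outliers beyond control limits, cut at about 13% in these data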
proKLK7 act conf: confirmation of human kallikrein-7 zymogen activators; shares compounds with proKLK7 act; purified proKLK7, EDANS-DABCYL substrate fluorescence; scaled: vehicle 0, mature enzyme 100; activation, % at 7 µM; hit rate 68% among 3,200; AID 686949;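 active = activation, as change over the incubation, above the mean of all tested compounds plus 3 SD, cut at about 13% in these data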
EDANS interfere: fluorescence interference counter-screen for KLK7 activators | AID 686952 | shares compounds with proKLK7 act | EDANS-DABCYL substrate fluorescence interference, no enzyme, 4 h; solvent 0%, active enzyme control 100% | activation, % at 7 µM | hit rate 80% among 3,200;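 active = activation above the all-compound mean plus 3 SD, ignoring values outside control-based bounds, cut at about 4.8% in these data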;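 also: value is the 4 h activation minus the activation read at time zero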
EDANS interf: optically interferes with EDANS-DABCYL fluorescence, kallikrein-7 activator counter-screen. EDANS-DABCYL peptide fluorescence interference, no enzyme. shares compounds with proKLK7 act. EC50, µM. hit rate 20% among 250. AID 720493;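 active = compounds that raise the fluorescence signal in this interference counterscreen, with EC50 at or below 10 µM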;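 also: intact quenched peptide substrate alone read at 355 nm excitation and 520 nm emission; signal is fluorescence gain from T0 to T4 after four hours at room temperature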
Large screens that a line does not name were inactive (follow-up assays come after a bar, where shown). A selection: hits, their analogues and other compounds. The true share with any hit is near 2.7%.

COc1cccc(CN2C(=O)c3cccc(N)c3C2=O)c1	proKLK7 act 14.6 (not shown: Neddyl block) | proKLK7 act conf 76.0 | EDANS interfere 79.2
COc1ccccc1C(=O)Nc1nnc(S(=O)(=O)N2CCC(C)CC2)s1	none
O=C(OC12CCCN(C1)/C(=C/c1ccncc1)C2)C1CCCCC1 (stereo unspecified)	none (no result: PfG6PD inh, Neddyl block, FAS TE block)
OC(c1ccccc1)(c1ccccc1)C1CCN(CCCOc2ccc(Br)cc2)CC1	none (no result: PfG6PD inh, Neddyl block, FAS TE block)
CCOC(=O)COc1ccc(C(C)c2ccc(NC(=O)OC(C)(C)C)cc2)cc1 (stereo unspecified)	none (no result: PfG6PD inh, Neddyl block, FAS TE block)
COc1ccc2ccccc2c1C=NNC(=O)c1cc(-c2ccc(C)cc2)n[nH]1	proKLK7 act 40.8 (no result: PfG6PD inh, Neddyl block, FAS TE block) | proKLK7 act conf inactive | EDANS interfere inactive
CC1(C)C2CCC1(C)C(OC(=O)C[n+]1ccccc1N)C2 (stereo unspecified)	proKLK7 act 52 | proKLK7 act conf 99 | EDANS interfere 100
COc1ccc(C(=O)Nc2cnc(NC(=O)c3cccs3)cc2C)cc1	none
COC(=O)[C@]12C[C@H](CC(=O)N3CCSCC3)C(=O)N(Cc3cccc4ccccc34)C1=C[C@H](COCc1ccccc1)O[C@@H]2C	none (no result: PfG6PD inh, Neddyl block, FAS TE block)
COC(=O)[C@]12C[C@H](CC(=O)N3CCN(C(=O)C4CC4)CC3)C(=O)N(CCc3ccc(OC)c(OC)c3)C1=C[C@H](COCc1ccccc1)O[C@@H]2C	none (no result: PfG6PD inh, Neddyl block, FAS TE block)
CN(Cc1ccccc1)S(=O)(=O)c1cccc(C(=O)OCc2cccc(C(F)(F)F)c2)c1	none (no result: PfG6PD inh, Neddyl block, FAS TE block)
CC1(C)Oc2cc3oc(C(=O)O)cc(=O)c3cc2-c2ccccc21	proKLK7 act 100 (not shown: Neddyl block) | proKLK7 act conf 68 | EDANS interfere 67
N=c1c(C(=O)NCc2ccc(F)cc2)cc2c(=O)n3ccccc3nc2n1CCCN1CCOCC1	none (not shown: Neddyl block)
O=C(NC1CCCCC1)N(CCN1CCCC1)Cc1cc2cc3c(cc2[nH]c1=O)OCCO3	none (no result: proKLK7 act)
CCC(=O)c1cc2c(C)cc(=O)oc2c(C)c1OC(=O)C(C)C	proKLK7 act 139 | proKLK7 act conf 155 | EDANS interfere 179
CN(C)CC(=O)N[C@H]1C[C@@H]2O[C@H](CO)CC[C@@H]2O[C@@H]1CCc1ccc(-c2ccc(F)cc2)cc1	none (no result: PfG6PD inh, Neddyl block, FAS TE block)
CC(C)(C)NC(=O)C[C@H]1C[C@H](C(=O)N2CCCCC2)[C@@]2(CCc3ccccc3)c3[nH]c4cc(-c5ccco5)ccc4c3CCN2C1=O	none (not shown: Neddyl block)
COc1ccccc1N(C)S(=O)(=O)c1ccc(C(=O)Nc2ccc(C(N)=O)cc2)cc1	proKLK7 act 24 | proKLK7 act conf 22 | EDANS interfere inactive | EDANS interf inactive
CCOC(=O)c1ccccc1NS(=O)(=O)c1ccc(OCC)cc1	none
CCCCc1cc(=O)oc2cc(O)cc(O)c12	proKLK7 act 78 | proKLK7 act conf 70 | EDANS interfere 70
N#Cc1ccc(C23OCCN2CCn2c3c3ccccc3[n+]2[O-])cc1 (stereo unspecified)	none
O=C1NC(C2CC3C=CC2C3)Nc2ccccc21 (stereo unspecified)	proKLK7 act 24 (not shown: Neddyl block) | proKLK7 act conf 25 | EDANS interfere 21 | EDANS interf inactive
Cc1cc(C)c(C#N)c(SCC(=O)Nc2cc(C)on2)n1	proKLK7 act 15.7 | proKLK7 act conf 102.5 | EDANS interfere 109.0
CC(C)c1cc(C(C)C)c(S(=O)(=O)N2CCCC(C(=O)NCc3cccs3)C2)c(C(C)C)c1 (stereo unspecified)	none (no result: PfG6PD inh, Neddyl block, FAS TE block)
O=C(Oc1ccc2c3c(c(=O)oc2c1)CCCC3)c1ccco1	proKLK7 act 295 (not shown: Neddyl block) | proKLK7 act conf 639 | EDANS interfere 631
CC(=O)Oc1ccc2c(=O)c(-c3ccccc3)coc2c1	proKLK7 act 90 (not shown: Neddyl block) | proKLK7 act conf 274 | EDANS interfere 247
Cc1ccc(NC(=O)c2ccc(CS(=O)(=O)Cc3ccccc3C)o2)c(C)c1	none (no result: PfG6PD inh, Neddyl block, FAS TE block)
COC(=O)C1=C(C)N(Cc2ccc(C(F)(F)F)cc2)C(=NCc2ccc(C(F)(F)F)cc2)NC1c1cccc(C(F)(F)F)c1 (stereo unspecified)	none (no result: PfG6PD inh, Neddyl block, FAS TE block)
CC1(C)CC(=O)c2cc(OCC(=O)NCCN3CCCc4ccccc43)ccc2O1	proKLK7 act 18 (not shown: Neddyl block) | proKLK7 act conf 43 | EDANS interfere 39
O=c1cc(-c2ccccc2)[nH]c2ccccc12	none
Cc1c(Br)c(=O)oc2c(Br)c(O)c(O)cc12	none (not shown: Neddyl block)
CC1CN(Cc2cc(=O)oc3cc(O)ccc23)CC(C)O1 (stereo unspecified)	proKLK7 act 46 (not shown: Neddyl block) | proKLK7 act conf 67 | EDANS interfere 67
Cc1cc2nc(C(C)(C)C)c(Cc3ccsc3)n2c(C)c1Br	none (no result: PfG6PD inh)
C[C@H](O)[C@@H]1CN2CCc3c([nH]c4c(-c5ccc6c(c5)OCO6)cccc34)[C@@H]2C[C@@H]1N(C)C(=S)NCCc1ccccc1	none (no result: PfG6PD inh, Neddyl block, FAS TE block)
COc1cc(NC(=O)CN2c3cccc4cccc(c34)S2(=O)=O)cc(OC)c1OC	none
CCCCC1C(C#N)=C(C)NC2=C1C(=O)CC(C)(C)C2 (stereo unspecified)	proKLK7 act 41 (not shown: Neddyl block) | proKLK7 act conf 22 | EDANS interfere 25
COC(=O)c1ccc(C2C(C#N)=C(C)NC3=C2C(=O)CC(C)(C)C3)cc1 (stereo unspecified)	proKLK7 act 36 (not shown: Neddyl block) | proKLK7 act conf 43 | EDANS interfere 30 | EDANS interf inactive
COc1ccccc1-c1c(C)oc2c(CN3CCCCC3C)c(O)ccc2c1=O (stereo unspecified)	proKLK7 act 53 (not shown: Neddyl block) | proKLK7 act conf 66 | EDANS interfere 69
Cc1oc2cc(O)ccc2c(=O)c1N1C(=O)c2ccccc2C1=O	proKLK7 act 344 | proKLK7 act conf 298 | EDANS interfere 301
Nn1c(SCC(=O)NC2CCCCC2)nnc1-c1cc(-c2ccc(F)cc2)n[nH]1	none (no result: PfG6PD inh, Neddyl block, FAS TE block)
CN(Cc1ccccc1)C(=O)OCc1cn(Cc2ccccc2C(F)(F)F)nn1	none (no result: PfG6PD inh, Neddyl block, FAS TE block)
Cc1cc(Nc2ccccc2)nc(NCc2ccccc2)n1	none
COc1ccccc1C1C2=C(CC(C)(C)CC2=O)Nc2nnnn21 (stereo unspecified)	proKLK7 act 15 | proKLK7 act conf 22 | EDANS interfere 20
C=CCc1cccc(C=NNC(=O)c2ccco2)c1O	none (no result: PfG6PD inh, Neddyl block, FAS TE block)
Cn1c2ccccc2c2cc(/C=C(\NC(=O)c3ccccc3)C(=O)O)ccc21	none
Cc1ccc(-c2nnc3n2N=C(c2ccccc2)CS3)cc1	none
Cc1ccc(-n2c(N)c(C(=O)NCc3ccco3)sc2=S)cc1	none
Cc1nc2cc(-c3ccccc3)nn2c(C)c1CCC(=O)NCc1ccco1	none (not shown: Neddyl block)
COc1ccc(/C=N/NC(=O)c2nnn(-c3nonc3N)c2-c2cccs2)c(OC)c1	proKLK7 act 68 (not shown: Neddyl block) | proKLK7 act conf inactive | EDANS interfere inactive
Cc1ccccc1CC(=O)Nc1nnc(-c2cccnc2)s1	none (no result: PfG6PD inh, Neddyl block, FAS TE block)
